From PubChem BioAssay (NCATS)
Inconclusive results are not listed. Calls of active or inactive are those of the source. The call rests on the fitted dose curve; in most records, active means well fitted cell-killing curve with a large enough effect; inconclusive means small, poorly fitted or top-dose-only effect, or effect the other way; inactive means no such curve, though single readings can be large or run the other way. Residues, ends and D or L forms follow the SMILES beside them. *: point of attachment. Cbz = O=C(OCc1ccccc1)*

test: Quantitative High-Throughput drug screen in 47 multiple myeloma cell lines against the NCATS MIPE library collection: U266_ATCC cell viability assay (AID 1919864); conditions: U266 myeloma viability, CellTiter-Glo ATP luminescence, 48 h; series mostly up to 45.8 µM; further: nearly all actives have a fitted effect of over 35% in size
Excerpt: PI: Beverly A. Mock Ph.D.
Laboratory of Cancer Biology and Genetics,
Center for Cancer Research, National Cancer Institute,
National Institute of Health, Bethesda, Maryland
Drug resistance and disease progression are common in multiple myeloma (MM) patients, underscoring the need for new therapeutic combinations. […] We hypothesized that effective combinations would reduce MYC expression and enhance p16 activity. […] These preclinical data identify potentially useful drug combinations for evaluation in drug-resistant MM and reveal potential mechanisms of combined drug sensitivity.
Described herein is the primary MIPE qHTS used to cherrypick compounds. Validated compounds were then further tested for potential synergistic activiy.
[1] Peat TJ, Gaikwad SM, Dubois W, Gyabaah-Kessie N, Zhang S, Gorjifard S, Phyo Z, Andres M, Hughitt VK, Simpson RM, Miller MA, Girvin AT, Taylor A, Williams D, D'Antonio N, Zhang Y, Rajagopalan A, Flietner E, Wilson K, Zhang X, Shinn P, Klumpp-Thomas C, McKnight C, Itkin Z, Chen L, Kazandijian D, Zhang J, Michalowski AM, Simmons JK, Keats J, Thomas CJ, Mock BA. Drug combinations identified by high-throughput screening promote cell cycle transition and upregulate Smad pathways in myeloma. Cancer Lett. 2023 Aug 1;568:216284. doi: 10.1016/j.canlet.2023.216284. Epub 2023 Jun 24. PMID: 37356470; PMCID: PMC10408729.
SEQUENCE No. (e.g., 1, 2, 3, etc.); […] (e.g., Cells, Incubation, Reagent, etc.); VALUE and DESCRIPTION.
1; Cells; 5 uL; white, solid bottom 1536-well Greiner assay plate.
2; Compounds; 23 nL; Kalypsis pin tool (Wako USA) equipped with a 1536-well pin head to transfer to the assay plates.
3; Incubation; 48 hours; 37C incubation.
4; Reagent;5uL; CellTiter Glo (Promega).
5; Detector; 425V; Luminescence; Viewlux PerkinElmer.
NOTES (numbers refer to Sequence numbers above)
1. The cell-based screening methods employed in this study were like those previously published. Briefly, the corresponding myeloma cell lines were screened in 1,536-well plates with 500 cells, 5-uL per well for inhibition of cell viability (assessed by measuring ATP levels with CellTiterGlo).
2. NCATS MIPE 4.0 library of approved and investigational drugs were added using the Kalypsis pin tool. Wells treated with DMSO only for 100% viability and media only for 0% viability were used as controls.
3. The assay plates were covered and incubated for 48 hours in a 37C, 5% CO2 incubator with controlled humidity.
4. After 48 hours, CellTilter-GloTM luminescent substrate mix (Promega) reagent was added to the assay plate and plates we incubated for 5 min at room temperature.
5. Signal was measured as median relative luminescence units on a ViewLux (PerkinElmer) multiplate reader.
[1] Heske CM, Davis MI, Baumgart JT, Wilson K, Gormally MV, Chen L, Zhang X, Ceribelli M, Duveau DY, Guha R, Ferrer M, Arnaldez FI, Ji J, Tran HL, Zhang Y, Mendoza A, Helman LJ, Thomas CJ. Matrix Screen Identifies Synergistic Combination of PARP Inhibitors and Nicotinamide Phosphoribosyltransferase (NAMPT) Inhibitors in Ewing Sarcoma. Clin Cancer Res. 2017 Dec 1;23(23):7301-7311. doi: 10.1158/1078-0432.CCR-17-1121. Epub 2017 Sep 12. PMID: 28899971; PMCID: PMC6636827.
Potency means the concentration at half of the fitted maximal effect.

**Q.** For `CCNC(=O)c1cc2c(-c3cc(OCCN4CCCC4)c(Cl)cc3Cl)nc(N)nc2s1`, which Potency is on record?
**A.** The Potency was 1.05 µM (active).

**Q.** Which Potency does the source give for `CCOC(=O)C1=C(C)NC(=S)NC1c1cccc(O)c1` (stereo not given) here?
**A.** Its Potency is “inactive”.

**Q.** With `COC(=O)C1C2CC3c4[nH]c5cc(OC)ccc5c4CCN3CC2CC(OC(=O)c2cc(OC)c(OC)c(OC)c2)C1OC` (stereo not given) as the compound, how does the Potency read?
**A.** Its Potency is 23.5 µM (active).

**Q.** Which Potency does the source give for `Cc1ccc(-n2[nH]c(C)c(N=Nc3cccc(-c4cccc(C(=O)O)c4)c3O)c2=O)cc1C` here?
**A.** Its Potency is 20.9 µM (active).

**Q.** With `CC(C)OC(=O)[C@H](C)N[P@](=O)(OC[C@H]1O[C@@H](n2ccc(=O)[nH]c2=O)[C@](C)(F)[C@H]1O)Oc1ccccc1` as the compound, how does the Potency read?
**A.** Its Potency is “inactive”.

**Q.** With `Cc1noc(-c2ccc(CSCCC(=O)O)cc2)c1NC(=O)OC(C)c1ccccc1Cl` (stereo not given) as the compound, how does the Potency read?
**A.** Its Potency is “inactive”.

**Q.** Which Potency does the source give for `CC(C)NC[C@@H](C(=O)N1CCN(c2ncnc3c2[C@H](C)C[C@H]3O)CC1)c1ccc(Cl)cc1` here?
**A.** Its Potency is 18.7 µM (active).

**Q.** With `N#CNC(=NCCCCCCOc1ccc(Cl)cc1)Nc1ccncc1` as the compound, how does the Potency read?
**A.** Its Potency is 18.7 µM (active).

**Q.** For `C=Cc1c(C)c2cc3nc(cc4[nH]c(cc5nc(cc1[nH]2)C(C)=C5CCC(=O)O)c(CCC(=O)OC)c4C)[C@@]1(C)C3=CC=C(C(=O)OC)[C@H]1C(=O)OC`, which Potency is on record?
**A.** Its Potency is 0.296 µM (active).

**Q.** For `CC(C)C[C@H](NC(=O)CNC(=O)c1cc(Cl)ccc1Cl)B1OC(=O)CC(CC(=O)O)(C(=O)O)O1` (stereo not given in full), which Potency is on record?
**A.** Its Potency is 0.0526 µM (active).

**Q.** Which Potency does the source give for `CC(C)(N)c1ccc(-c2nc3ccccc3nc2-c2ccccc2)cc1` here?
**A.** The Potency was 23.5 µM (active).

**Q.** With `COc1cccc2c1C(=O)c1c(O)c3c(c(O)c1C2=O)C[C@@](O)(C(=O)CO)C[C@@H]3O[C@H]1C[C@H](N)[C@H](OC2CCCCO2)[C@H](C)O1` (stereo not given in full) as the compound, how does the Potency read?
**A.** The Potency was 2.35 µM (active).

**Q.** For `COc1cccc2c1C(=O)c1c(O)c3c(c(O)c1C2=O)C[C@@](O)(C(=O)CO)C[C@H]3O[C@H]1C[C@H](N)[C@H](O)[C@H](C)O1`, which Potency is on record?
**A.** Its Potency is 0.372 µM (active).

**Q.** For `C[C@H](NC(=O)Cc1cc(F)cc(F)c1)C(=O)N[C@H](C(=O)OC(C)(C)C)c1ccccc1`, which Potency is on record?
**A.** The Potency was “inactive”.

**Q.** For `CC(C=CC1=C(C)CCCC1(C)C)=CC=CC(C)=CC(=O)Nc1ccc(O)cc1`, which Potency is on record?
**A.** Its Potency is 38.2 µM (active).

**Q.** For `c1cncc(CN2CCC(n3ncc4c(N5CCOCC5)nc(-c5ccc6[nH]ccc6c5)nc43)CC2)c1`, which Potency is on record?
**A.** Its Potency is 5.26 µM (active).

**Q.** With `CCC(C(=O)O)C1CCC(C)C(C(C)C(O)C(C)C(=O)C(CC)C2OC3(C=CC(O)[C@@]4(CC[C@](C)(C5CC[C@@](O)(CC)C(C)O5)O4)O3)C(C)CC2C)O1` (stereo not given in full) as the compound, how does the Potency read?
**A.** Its Potency is 5.26 µM (active).

**Q.** With `C[C@H](NCc1ccc(OCc2cccc(F)c2)cc1)C(N)=O` as the compound, how does the Potency read?
**A.** Its Potency is 7.43 µM (active).

**Q.** For `O=c1[nH]c(=O)n([C@H]2C[C@@H](O)[C@@H](CO)O2)cc1C=CBr`, which Potency is on record?
**A.** Its Potency is “inactive”.

**Q.** For `C=C1C[C@@]2(O)O[C@@]3(C[C@H]2C(C)C)[C@H](C)CC[C@H]13`, which Potency is on record?
**A.** Its Potency is “inactive”.

**Q.** Which Potency does the source give for `CCOc1cc2ncc(C#N)c(Nc3ccc(OCc4ccccn4)c(Cl)c3)c2cc1NC(=O)C=CCN(C)C` here?
**A.** Its Potency is 13.2 µM (active).

**Q.** Which Potency does the source give for `Cc1onc(-c2ccccc2)c1C(=O)N[C@@H]1C(=O)N2[C@@H](C(=O)O)C(C)(C)S[C@@H]12` here?
**A.** Its Potency is “inactive”.

**Q.** Which Potency does the source give for `CC(C)c1cnn2c(NCc3ccccc3)cc(NCCCCCCN)nc12` here?
**A.** Its Potency is 2.64 µM (active).

**Q.** With `CC(C=CC=C(C)C=CC1=C(C)CCCC1(C)C)=CC=CC=C(C)C=CC=C(C)C=CC1=C(C)CCCC1(C)C` as the compound, how does the Potency read?
**A.** The Potency was 16.6 µM (active).

**Q.** Which Potency does the source give for `CC(=O)N1CCN(c2ccc(OCc3nn(C)c(C)c3-c3cccc4c(CCCOc5cccc6ccccc56)c(C(=O)O)n(Cc5cccnc5)c34)cc2)CC1` here?
**A.** The Potency was 0.526 µM (active).

**Q.** With `CC(C)(C)c1nc2c3cc[nH]c(=O)c3c3cc(F)ccc3c2[nH]1` as the compound, how does the Potency read?
**A.** The Potency was 1.87 µM (active).

**Q.** Which Potency does the source give for `Cc1cnc(Nc2ccc(CN3CCOCC3)cc2)nc1Nc1cccc(S(=O)(=O)NC(C)(C)C)c1` here?
**A.** The Potency was 7.43 µM (active).

**Q.** For `Cc1[nH]c(C=C2C(=O)Nc3ccccc32)c(C)c1CCC(=O)O`, which Potency is on record?
**A.** The Potency was 5.26 µM (active).

**Q.** Which Potency does the source give for `O=C1NC(O)CCN1[C@@H]1O[C@H](CO)[C@H](O)[C@H]1O` (stereo not given in full) here?
**A.** Its Potency is “inactive”.

**Q.** With `CN[C@H]1[C@@H](O)[C@@H]2O[C@@H]3O[C@H](C)CC(=O)[C@]3(O)O[C@@H]2[C@@H](NC)[C@H]1O` as the compound, how does the Potency read?
**A.** The Potency was 0.662 µM (active).

**Q.** For `CC(C)C[C@@H](C=O)NC(=O)[C@H](CC(C)C)NC(=O)[C@H](CC(C)C)NC(=O)OCc1ccccc1` (Cbz-Leu-Leu-Leu-aldehyde), which Potency is on record?
**A.** The Potency was 0.166 µM (active).

**Q.** With `CCOC(=O)N1CCN([N+]([O-])=NOc2ccc([N+](=O)[O-])cc2C#N)CC1` as the compound, how does the Potency read?
**A.** Its Potency is 0.833 µM (active).

**Q.** Which Potency does the source give for `COc1cc2ncnc(Nc3cccc(Br)c3)c2cc1OC` here?
**A.** Its Potency is “inactive”.

**Q.** For `Cc1coc2c1C(=O)C(=O)c1c-2ccc2c(C)cccc12`, which Potency is on record?
**A.** The Potency was 20.9 µM (active).

**Q.** For `Nc1ncn([C@@H]2O[C@H](CO)[C@@H](O)[C@@H]2O)c(=O)n1`, which Potency is on record?
**A.** The Potency was 10.5 µM (active).

**Q.** For `c1ccc(CNc2nc(NCc3ccccc3)c3ccccc3n2)cc1`, which Potency is on record?
**A.** Its Potency is 14.8 µM (active).

**Q.** With `CC(C)n1cnc2c(NCCc3ccc(O)cc3)nc(-c3csc4ccccc34)nc21` as the compound, how does the Potency read?
**A.** The Potency was 2.35 µM (active).

**Q.** With `NC(=O)c1ncn([C@@H]2O[C@H](CO)[C@@H](O)[C@@H]2O)c1N` as the compound, how does the Potency read?
**A.** The Potency was “inactive”.

**Q.** For `CC[C@@]1([C@@H]2O[C@@H]([C@H]3O[C@@](O)(CO)[C@H](C)C[C@H]3C)C[C@H]2C)CC[C@H]([C@]2(C)CC[C@]3(C[C@H](O)[C@@H](C)[C@@H]([C@@H](C)[C@@H](OC)[C@H](C)C(=O)O)O3)O2)O1`, which Potency is on record?
**A.** The Potency was 0.363 µM (active).

**Q.** With `CC(=O)ON=C1C(c2c(O)[nH]c3cc(Br)ccc23)=Nc2ccccc21` as the compound, how does the Potency read?
**A.** The Potency was 14.8 µM (active).
